Bioassay records: PubChem, Broad Institute
This is a sample that favours compounds with a hit; in the whole collection about 3.4% have one here.
MITF act: activators of MITF-driven TRPM1 promoter activity in SK-MEL-5 cells. actives 0.75% (n = 300,000). SK-MEL-5 TRPM1-promoter luciferase, 24 h; % of positive control, neutral wells = 0. activation, % at 12.5 µM;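 active = mean activation of at least 80% with every replicate also reaching 80%; inconclusive = mean reaches 80% but some replicate falls short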;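 note: 0% = neutral control wells and 100% = parthenolide positive control wells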
Env fusion inh: inhibitors of HIV Env-mediated cell fusion; actives 1.1% (n = 360,000); AID 651610; inhibition, % at 12.3 µM; HeLa-JRFL Env/CEM21 cell fusion, luciferase;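 active = mean replicate inhibition score of at least 50 and every replicate individually at or above 50; inconclusive = only one of the two criteria met; inactive = mean below 50 and not all replicates reaching 50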;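 note: 0% = plate neutral controls and 100% = maraviroc near 300 nM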
miR122 inh: inhibitors of miR-122 in Huh7 cells | actives 0.3% (n = 340,000) | AID 602342 | activation (reporter increase), % at 12.5 µM | Huh7 miR-122 Renilla luciferase sensor, 48 h; neutral wells = 0, positive control = 100;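 active = mean replicate activation score at least 90 and every replicate individually at or above 90; inconclusive = only one of the two criteria met; inactive = neither criterion met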;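 note: higher luciferase means less miR-122 activity so hits act as miR-122 inhibitors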
Wnt act: activators of Wnt/beta-catenin signaling. Wnt/beta-catenin reporter cell assay, activator, plate reader. activation, % at 9.35 µM. actives 1.2% (n = 300,000); in the data active = activation above about 30%, passing the limit was not always enough; inconclusive = no clear call, values can overlap the other calls;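 note: 0% = neutral control wells and 100% = positive control wells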
esBAF inh: SWI/SNF esBAF complex inhibition; mouse ES cells, Bmi1-luciferase knock-in reporter, 24 h; 100% = twice the neutral-well signal; reporter increase, % at 12.5 µM; actives 2% (n = 350,000); AID 602393; in the data active = activation above about 40%; inconclusive = no clear call, values can overlap the other calls;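 note: 0% = median of the plate's neutral control wells and 100% = double that signal; a rise in the Bmi1 reporter signal indicates esBAF inhibition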
Ring1 derepress: confirmation of esBAF inhibitors: Ring1 de-repression in mouse ESCs | shares compounds with esBAF inh | mouse ESC E14, Ring1 mRNA RT-qPCR fold change | fold change at 33 µM | 550 tested, under 10 active | AID 743176;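 active = Ring1 gene expression raised more than 2-fold over untreated cells in both replicates at either tested dose; inconclusive = only one replicate above 2-fold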;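 note: Ring1 transcript normalised to actin housekeeping signal by TaqMan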
esBAF Fgf4 qPCR: confirmation of esBAF inhibitors: Fgf4 repression in mouse ESCs. Fgf4 expression fold change at 33 µM. actives 4% (n = 550). mouse ESC E14, Fgf4 mRNA qPCR fold change; active compounds read low. AID 743177. shares compounds with esBAF inh;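 active = Fgf4 expression under 0.8 fold of control in both repeat measurements at one or both tested doses; inconclusive = under 0.8 fold in just a single repeat measurement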;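 note: Fgf4 transcript normalised to actin in duplex TaqMan qPCR; cells exposed to compound for 24 h before lysis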
Bmi1 derepress: confirmation of esBAF inhibitors: Bmi1 de-repression in mouse ESCs | shares compounds with esBAF inh | mouse ESE14 ES cells, Bmi1 mRNA qPCR fold; active compounds read high | fold change at 33 µM | 550 tested, under 10 active | AID 743180;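 active = Bmi1 expression fold change above 6 at either tested concentration, seen in replicate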;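 note: higher fold means more Bmi1 de-repression and stronger esBAF inhibition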
A549 tox SP: kills or reduces viability of A549 cells. cell viability change % (negative = cytotoxic), % at 25 µM, hits read low. 550 tested, under 10 active. shares compounds with esBAF inh. A549 cytotoxicity, plate reader; call rule not given here
HepG2 cytotox SP: HepG2 cell cytotoxicity at single point | activity change, negative = inhibition, % at 25 µM | shares compounds with esBAF inh | AID 743189 | actives 4% (n = 550) | plate reader; active compounds read low; in the data active = activity change below about -50%
HEK293 tox SP: cytotoxicity in HEK293 cells | plate reader | activity change, negative = inhibition, % at 25 µM, hits read low | AID 743190 | shares compounds with esBAF inh | actives 3% (n = 550); in the data active = activity change below about -38%, passing the limit was not always enough
Starred values were filed as active, the others as inactive; u = inconclusive; x = no result given; [ ] = remark or other dose.

SMILES	MITF act	Env fusion inh	miR122 inh	Wnt act	esBAF inh	Ring1 derepress	esBAF Fgf4 qPCR	Bmi1 derepress	A549 tox SP	HepG2 cytotox SP	HEK293 tox SP
Cc1cccc(Nc2nc(-c3sc(C)nc3C)cs2)c1	x	-21.8	x	8.2	69.0*	1.19	0.948	1.7	-1.2	-15.6	-22.7
Cc1ccc2c(CN(C)Cc3cccc(F)c3)cc(=O)oc2c1	87.6*	-16.2	-3.8	0.2	90.3*	0.97	u	1.6	4.0	-5.7	-11.1
CCCNC(=O)N(C)C[C@@H]1Oc2cc(-c3ccc(C)cc3)ccc2S(=O)(=O)N([C@H](C)CO)C[C@@H]1C	x	-21.1[16.7 µM]	-0.3[16.7 µM]	x	1.0	x	x	x	x	x	x
Oc1ccccc1C=NN1CCCCCC1	69.1	-49.1	0.7	-0.6	77.2*	1.19	0.809	1.41	-4.5	19.7	1.8
CN(C)c1ccc(-c2ccc3oc(-c4ccsc4)cc(=O)c3c2)cn1	124.4*	-137.8	1.1	38.1*	68.8*	1.13	0.857	1.15	-21.5	10.4	-23.9
CCC(=O)N1C[C@@H](C)[C@@H](OC)CN(C)C(=O)c2ccc(NC(=O)NC(C)C)cc2OC[C@@H]1C	x	-10.2[16.7 µM]	28.7[16.7 µM]	x	0.4	x	x	x	x	x	x
COc1ccc(NC(=O)c2csc3c2CCCC3)cc1	57.5	x	9.5	24.3	68.9*	0.942	0.974	1.46	-7.9	-50.6*	-21.3
CN(C)c1ccc(N=Cc2nc(-c3ccccc3)oc2OC(=O)c2cccc(Br)c2)cc1	68.1	-337.5	-2.3	x	62.8*	1.42	0.997	1.49	-0.3	-33.7	-10.1
Nc1n[nH]c(N)c1N=Nc1ccc(Cl)cc1	53.4	9.3	-7.4	-2.9	52.8*	1.4	1.07	1.87	0.2	3.3	4.8
O=C(Nc1ccc(Cl)cc1)c1cncs1	-6.2	-26.3	8.6	-2.5	3.1	x	x	x	x	x	x
O=C(CCc1nnc(C2(c3ccc(Cl)cc3)CCC2)o1)N1CCCC1	43.0	-43.7	6.1	28.5	65.1*	0.897	0.94	1.28	-12.4	-11.5	-18.3
COc1ccc(-c2nc3c(C)cc(Br)cn3c2Cc2cccc(F)c2)cc1OC	x	-5.1	0.7	-0.6	-2.4	x	x	x	x	x	x
COc1ccc(CNC(=O)c2csc3c2CCCC3)cc1	5.5	-2.0	-5.4	-2.4	4.7	x	x	x	x	x	x
Cc1ccc(S(=O)(=O)N2C[C@H]3C(=O)C[C@@H]4C(=O)N(c5ccccc5)C(=O)[C@@H]4[C@@H]3C[C@@H]2c2ccccc2)cc1	x	-98.3	-10.8	-1.5	-5.3	x	x	x	x	x	x
CC/C(=N\NC(=O)c1cc(C2CC2)[nH]n1)c1ccccc1	67.6	-33.9	-2.1	8.6	56.2*	1.51	0.804	1.6	1.0	-6.7	-3.8
COCc1cc(C)nc2sc(C(=O)Nc3ccccc3OC)c(N)c12	25.7	0.8	-2.9	3.0	9.8	x	x	x	x	x	x
Cc1ccc2c(COC(=O)C34CC5CC(CC(C5)C3)C4)cc(=O)oc2c1	102.9*	-17.1	-17.5	x	95.8*	1.3	0.883	1.49	0.2	-18.2	-4.8
CC(C)C[C@H](NC(=O)c1[nH]cnc1C(=O)N[C@@H](Cc1ccccc1)C(=O)OCc1ccccc1)C(=O)OC(C)(C)C	0.4	44.4	2.0	-2.2	x	x	x	x	x	x	x
COc1ccccc1C(=O)NCC(=O)Nc1ccc2c(c1)CCC2	u	-13.7	1.8	23.0	72.8*	0.86	0.973	1.26	-0.8	-7.5	-0.2
O=C(C[C@@H]1C=C[C@@H](NC(=O)C2CC2)[C@@H](CO)O1)NCc1ccncc1	x	28.6[16.7 µM]	x	x	-4.0	x	x	x	x	x	x
Cc1noc(C)c1S(=O)(=O)N(C)C[C@@H]1OCCCC[C@@H](C)Oc2ccc(NC(=O)Nc3ccccc3)cc2C(=O)N([C@H](C)CO)C[C@H]1C	x	43.9[16.7 µM]	-3.0[16.7 µM]	x	5.0	x	x	x	x	x	x
N#Cc1ccc(-c2cn3c(n2)SCC3)cc1	67.8	-14.6	-4.7	4.2	60.5*	0.91	0.861	1.44	-6.1	-7.5	-11.0
Cc1ccc(Cl)cc1-c1cc(C(=O)Nc2ccc(F)cc2)[nH]n1	x	-36.2	0.8	-0.5	63.3*	1.1	0.969	1.69	2.4	-16.9	-8.7
Cc1noc(C)c1S(=O)(=O)Nc1ccc2c(c1)C(=O)N([C@H](C)CO)C[C@@H](C)[C@@H](CN(C)C(=O)CCCN(C)C)OCCCC[C@H](C)O2	x	0.9[16.7 µM]	-4.0[16.7 µM]	x	-7.2	x	x	x	x	x	x
O=C(N[C@@H]1CC[C@H](CC(=O)N2CCOCC2)O[C@H]1CO)c1ccccn1	x	x	x	x	-5.2	x	x	x	x	x	x
SMILES	MITF act	Env fusion inh	miR122 inh	Wnt act	esBAF inh	Ring1 derepress	esBAF Fgf4 qPCR	Bmi1 derepress	A549 tox SP	HepG2 cytotox SP	HEK293 tox SP
Cc1ccc2c(CN(C)Cc3ccccc3)cc(=O)oc2c1	x	-15.5	3.0	12.9	88.3*	1.14	0.951	1.47	-12.2	-6.5	-22.4
Cc1ccccc1NC(=O)c1ccc2c(c1)N(C)CCS2	x	-21.0	x	23.4	79.5*	1.11	0.992	1.48	-10.5	-4.6	-7.4
COc1ccc(C(=O)Nc2cc3c4c(c2)CC(=O)N4CCC3)c(OC)c1	86.5*	x	0.6	x	66.9*	0.978	0.888	1.6	-9.7	-24.1	-14.7
COc1ccccc1C=Cc1ccnc2ccccc12	-2.0	-80.0	8.8	-2.8	81.9*	1.07	0.49*	11.1*	-7.6	34.4	-37.0
CCCNC(=O)Nc1ccc2c(c1)OC[C@@H](C)N(C(=O)C1CCCC1)C[C@@H](C)[C@H](OC)CN(C)C2=O	x	x	-0.5[16.7 µM]	x	-0.6	x	x	x	x	x	x
Cc1ccc(C(=O)Cc2ccccc2)c(O)c1	38.9	-7.7	-3.0	5.9	61.9*	1.02	1.01	1.58	-10.1	-30.9	-12.7
COc1ccc(Cl)c(-c2cc(C(=O)Nc3ccccc3)[nH]n2)c1	x	-366.2	-36.5	-2.5	97.0*	1.22	u	1.42	-2.8	-1.6	-19.8
CC=Cc1ccc2n(c1=O)C[C@H]1N[C@@H]2[C@@H](C(=O)NCc2ccc3c(c2)OCO3)[C@@H]1CO (mixture of isomers)	x	-2.1[16.7 µM]	x	x	0.2	x	x	x	x	x	x
CC(C)(C)Nc1nc(Cl)nc(Nc2ccccc2)n1	x	-29.9	-3.2	9.3	58.8*	1.27	u	1.64	-10.3	1.2	-14.0
C[C@H]1CCCCO[C@H](CN(C)C(=O)c2ccccc2)[C@@H](C)CN([C@@H](C)CO)C(=O)c2cc(NC(=O)Nc3ccc(C(F)(F)F)cc3)ccc2O1	x	39.2[16.7 µM]	-3.1[16.7 µM]	x	1.7	x	x	x	x	x	x
Cc1ccc(NC(=O)Cc2noc3ccccc23)cc1	x	-113.6	2.4	x	80.5*	1.07	0.996	0.991	2.4	-34.5	-11.7
Cc1ccc(-c2nc3ccccc3[nH]2)cn1	32.8	-109.6	1.8	0.4	63.1*	0.904	1.36	1.41	-29.7	-38.3	-28.5
